Compound activity deposited in PubChem BioAssay by National Center for Advancing Translational Sciences (NCATS).
Compounds with a hit are over-represented: about 6.5% of the library has one in this group of screens.
Vaccinia Venus – vaccinia inhibition (Venus reporter); Vaccinia virus Venus reporter expression, fluorescence; Potency, µM (highest dose often 36.5 µM), inactives show at the highest dose activity change, negative = inhibition, actives largely listed as inhibitors; hit rate 0.46% among 330,000; AID 720580; calls by dose curve; tested in A549 cells; note: potency is the fitted concentration of half-maximal effect; nearly all actives have a fitted effect of over 30% in size
VACV mCherry inh – inhibitors of vaccinia virus infection (mCherry reporter signal). Vaccinia virus mCherry reporter infection, fluorescence. Potency, µM (top dose mostly 36.5 µM), for the others: at the highest dose activity change, negative = inhibition, usual class: inhibitors. hit rate 0.63% among 310,000. AID 720579; calls by dose curve; tested in A549 cells; note: potency is the fitted concentration of half-maximal effect; nearly all actives have a fitted effect of over 35% in size
FMDV antiviral – blocks foot and mouth disease virus; FMDV antiviral cell-based qHTS; Potency, µM (top dose mostly 57.9 µM), for inactives: at the highest dose activity change, negative = inhibition, most hits filed as inhibitors; hit rate 1.2% among 410,000; calls by dose curve; tested in HEK293T cells; note: read-out not given here; potency is the fitted concentration of half-maximal effect; nearly all actives have a fitted effect of over 45% in size
Marburg entry inh – inhibitors of Marburg virus binding or cell entry; Marburg virus pseudotyped entry inhibition, cell reporter; Potency, µM (top dose mostly 37.8 µM), for the others: top-dose activity change, negative = inhibition, most hits filed as inhibitors; hit rate 1.8% among 300,000; AID 540276; calls by dose curve; tested in HEK293 cells; note: potency is the fitted concentration of half-maximal effect
Lassa entry inh – inhibitors of Lassa virus binding or cell entry; Lassa virus pseudotype entry inhibition, cell reporter; Potency, µM (top dose mostly 37.9 µM), inactives show at the highest dose activity change, negative = inhibition, usual class: inhibitors; hit rate 1.2% among 300,000; AID 540256; calls by dose curve; tested in HEK293 cells; note: potency is the fitted concentration of half-maximal effect; nearly all actives have a fitted effect of over 50% in size
HCMV antiviral – inhibitors of human cytomegalovirus | HFF cells, HCMV-luciferase reporter, 72 h; stronger effect = lower value | activity change, negative = inhibition, % at 57.5 µM | hit rate 4.5% among 410,000; in the data active = activity change below about -60%; inconclusive = no clear call, values can overlap the other calls; inactive = above about -39%
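HFF cells seeded 16 h at 37C, treated with compounds, infected with luciferase-reporter HCMV at MOI 1 PFU/cell; luciferase read at 72 h post infection, normalized to buffer-only and Salinomycin controls.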
The depositor's hits bear a star; i = inactive; ? = inconclusive; · = no result shown; + = active, no number; ! = not confirmed by another sample; [ ] = another dose, or the depositor's remark. % is set by controls: 0 for no effect and ±100 for the full control effect.

SMILES	Vaccinia Venus	VACV mCherry inh	FMDV antiviral	Marburg entry inh	Lassa entry inh	HCMV antiviral
O=C(CCN1C(=O)/C(=C\c2ccccc2)SC1=S)Nc1ccc(C(=O)O)cc1	5%	17%	-9%	-5%[46.1 µM]	?	-8
CCOC(=O)Cn1c(-c2ccccc2)nc2ccccc2c1=O	-16%	-9%	-6%	6%	28%	-95*
Nc1nccc(-c2ccc(-n3cnc4ccccc43)cc2)n1	-19%	i	14%	?	22%	-70*
COc1ccc(-n2cc(CNCC3CCOCC3)c(-c3cccc(F)c3)n2)cc1	·	·	12%	·	·	-89*
FC(F)(F)c1cccc(Cc2noc(CN3CCC(c4ccncc4)CC3)n2)c1	-14%	-8%	-4%	?	?	-80*
S=C(Nc1ccc(Cl)cc1Cl)NC1CCN(Cc2ccccc2)CC1	?	-9%	-39%	?	?	?
CCc1nc(C)cn1S(=O)(=O)c1ccc([N+](=O)[O-])cc1	-4%	-15%	-14%	-11%[46.1 µM]	11%	-15
Cc1ccc(NC(=O)CSc2nc3nccnc3c(=O)n2CCc2c[nH]c3ccccc23)cc1	-20%	-11%	-12%	·	-16%[46.1 µM]	71
Cc1ccc(S(=O)(=O)C2CCN(c3nc(-c4cccs4)nc4ccccc34)CC2)cc1	-7%	-10%	·	·	·	·
O=C(c1ccco1)N1CCN(C(=O)c2ccc(CS(=O)c3cccc(Cl)c3)o2)CC1 (stereo not given)	5%[7.34 µM]	-8%[7.34 µM]	-6%	·	·	-9
N#Cc1c(-c2ccc(Cl)cc2)[nH]c2ccccc12	·	·	·	·	·	-38
CN(NC(=O)NN(C)C(=O)c1ccccc1)C(=O)c1ccccc1	-6%	i	-7%	?	-3%	-22
Cc1cc(C)c(S(=O)(=O)Nc2ccc(-c3ccc(N4CCCCCC4)nn3)cc2)c(C)c1	-23%	-15%	40%	·	-12%[46.1 µM]	-7
C[N+]1(C)CCO[C@@](O)(c2ccc(-c3ccc([C@]4(O)C[N+](C)(C)CCO4)cc3)cc2)C1	·	·	·	16%	·	·
Cc1ccc(NC(=O)c2ccc(-c3nn(C)c(=O)c4ccccc34)cc2)cc1	·	·	?	-23%	-12%	-38
O=C(C1CCN(c2ncnc3c2nc2n3CCCCC2)CC1)N1CCN(c2ccccc2F)CC1	-18%	i	?	·	-7%[46.1 µM]	-64*!
CCc1ccc(NC(=O)C2CCN(S(=O)(=O)c3ccc4[nH]c5c(c4c3)CCCCC5)CC2)cc1	-21%	i	-12%	·	-17%[46.1 µM]	+
O=C(Nc1ccc(F)cc1F)NC1CCN(Cc2c(F)cccc2Cl)CC1	-10%	-5%	?	?	?	-68*
Cc1cccc(NC(=O)CN2C(=O)S/C(=C\c3cc(C)n(C)c3C)C2=O)c1	-15%	?	-19%	-16%	0%	-63*
N#CCc1ccc(NC(=O)/C=C/c2ccc([N+](=O)[O-])o2)cc1	?	7.1µM*	?	?	7.9µM*	·
COC(=O)c1ccc(NC(=O)C(=O)NCCc2sc(-c3cccc(F)c3)nc2C)cc1	-15%	-17%	-2%	·	3%[46.1 µM]	8
Cc1cc(C)c(C#N)c(SCc2c(F)cccc2[N+](=O)[O-])n1	-10%	-1%	-6%	13%	-26%	6
c1ccc(-n2cnc3ccccc32)cc1	·	·	22%	·	·	-93*
COc1cccc(Nc2ncc3nc(CCc4ccccc4)c(=O)n(Cc4cccs4)c3n2)c1	·	·	-16%	·	·	·
CCc1nnc2c3ccccc3nc(Nc3ccc(F)c(Cl)c3)n12	-8%	-14%	?	3%[46.1 µM]	0%[46.1 µM]	0
SMILES	Vaccinia Venus	VACV mCherry inh	FMDV antiviral	Marburg entry inh	Lassa entry inh	HCMV antiviral
C=CC1=C(C)C2=NC1=CC1=NC(=CC3=NC(=CC4=NC(=C2)C(C)=C4CCC(=O)O)C(CCC(=O)O)=C3C)C(C=C)=C1C.[Zn]	·	·	-24%	·	·	·
O=C(Nc1cccc(F)c1)c1ccc2c(c1)N(Cc1ccccc1)C(=O)c1ccccc1S2(=O)=O	-17%	-24%	0%	?	-20%[46.1 µM]	-89*
CCOC(=O)[C@]12Cc3cc(OC)ccc3[C@H]1N(CC(=O)OC)C(=O)c1ccccc12	-4%	4%	-18%	·	·	-11
CCC1(C2CCN(C(=O)c3ccccc3Cl)CC2)NC(=O)N(CCc2scnc2C)C1=O (stereo not given)	-14%	i	9%	·	·	·
CC1Cc2ccccc2N1C(=O)CSc1nnc2c(n1)[nH]c1ccccc12 (stereo not given)	-5%	·	14µM*	-13%	-11%	-5
C=CCOc1ccc(C(=O)/C=C2/C(=O)Nc3ccccc32)cc1	-22%	-18%	16%	?	-19%[46.1 µM]	-69*
Cn1c(=O)c2c(nc(Cl)n2CC(=O)NC2(C#N)CCCCC2)n(C)c1=O	-2%	-8%	-15%	20%	25%	-101*
Nc1cc(-c2ccccc2)nn1S(=O)(=O)c1ccc(F)cc1	?	10µM*	?	·	·	?
O=C(NCc1cccs1)c1ccc(Cn2c(SCc3cccc(F)c3)nc3cccnc32)cc1	-21%	-21%	-7%	·	?	-70*
CC(=O)Nc1cnn(Cc2ccc(Br)cc2)c1	·	·	-17%	12%	2%	22
OCCN1C2=NCCCN2c2ccccc21	-4%	i	-10%	?	5%[46.1 µM]	25
COc1ccc(-c2cc(NC=O)c3ncc(-c4cccc(C(C)=O)c4)n3c2)cc1	?	13µM*	-4%	·	·	18
OC[C@H]1O[C@@H](n2cnc3c(NCc4ccco4)ncnc32)[C@H](O)[C@@H]1O	?	10µM*	-24%	·	·	-39
CCN(CC)CCNC(=O)Cn1nc(Cc2cccnc2)c2ccccc2c1=O	-8%	i	-7%	·	·	5
COCCNC(=O)C1CCCN(C(=O)c2sccc2C)CC1 (stereo not given)	3%	33%	-5%	·	·	-10
COc1cc(/C=N\NC(=O)CNC(=O)C2COc3ccccc3O2)ccc1O (stereo not given)	-17%	-18%	-22%	1%	8%	28
COc1ccc(N2CCN(C(=O)CCc3c[nH]c4ccccc34)CC2)cc1	-8%	-2%	11%	-5%[46.1 µM]	?	-8
N[C@H](C(=O)O)C1C(C(=O)O)C1C(=O)O (stereo not given in full)	-14%	-11%	-4%	·	·	·
COc1ccc(/C=C/CN2CCCC(CO)(Cc3cccc(Cl)c3)C2)cc1 (stereo not given)	?	-25%	-10%	6.3µM*	10µM*	-26
Cc1c(Cl)cccc1NC(=O)Cn1nc(C(F)(F)F)c2c1CCC2	-8%	-8%	-10%	-10%[46.1 µM]	11%[46.1 µM]	11
CCCC(=O)NC(c1ccc(N(C)C)cc1)c1c(O)ccc2ccccc12 (stereo not given)	-16%	i	13%	?	3%	42
O=S(=O)(c1ccc(-c2cnc(C3CC3)o2)cc1)N1CCN(c2ccc(F)cc2)CC1	-20%	?	0%	·	7.9µM*	-77*
